# Results: publication PMC7862700, “An all-to-all approach to the identification of sequence-specific readers for epigenetic DNA modifications on cytosine”
# Columns and labels:
# Assay in all cases: DAPPL (digital affinity profiling via proximity ligation, sequencing); 10 mM Tris-HCl pH 7.5, 50 mM NaCl, 1 mM DTT, 4% glycerol, room temperature, 30 min; GST-TFs on glutathione beads, 16-mer random dsDNA library, 0.1% formaldehyde crosslink after washing; high values mean tight binding
# FLI1 = biological target: T1, FLI1 (Homo sapiens, UniProt Q01543 1-452); conditions: protein: recombinant; tags: N-terminal GST; dsDNA, one strand shown
# T1 sequence: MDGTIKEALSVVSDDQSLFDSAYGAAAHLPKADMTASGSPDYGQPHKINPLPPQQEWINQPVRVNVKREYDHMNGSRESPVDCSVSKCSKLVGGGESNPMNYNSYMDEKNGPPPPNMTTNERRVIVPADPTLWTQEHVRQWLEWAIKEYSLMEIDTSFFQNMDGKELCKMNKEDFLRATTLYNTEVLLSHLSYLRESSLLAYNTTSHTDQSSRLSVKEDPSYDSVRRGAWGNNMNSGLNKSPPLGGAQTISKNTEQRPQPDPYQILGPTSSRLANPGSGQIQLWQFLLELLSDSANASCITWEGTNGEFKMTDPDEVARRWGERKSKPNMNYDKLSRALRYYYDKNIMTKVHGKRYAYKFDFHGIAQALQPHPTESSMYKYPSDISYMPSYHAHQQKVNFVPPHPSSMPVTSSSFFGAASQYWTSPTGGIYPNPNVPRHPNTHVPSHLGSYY
# Summary of the method: (§1)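 Binding signal is given per hexamer as its read frequency for a factor divided by its frequency in the tag-only sample. GST-fused human transcription factors were expressed in yeast, captured on glutathione beads, barcoded with DNA and pooled with that sample, then incubated with 200 nmole of a 16-mer random double-stranded DNA library in Tris/NaCl/DTT/glycerol buffer for 30 min at room temperature. The pools were then washed, crosslinked, proximity-ligated, amplified by PCR and sequenced on an Illumina NextSeq500.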
# ELK1 = biological target: T2, ELK1 (Homo sapiens, UniProt P19419 1-428); conditions: protein: recombinant; tags: N-terminal GST; dsDNA, one strand shown
# T2 sequence: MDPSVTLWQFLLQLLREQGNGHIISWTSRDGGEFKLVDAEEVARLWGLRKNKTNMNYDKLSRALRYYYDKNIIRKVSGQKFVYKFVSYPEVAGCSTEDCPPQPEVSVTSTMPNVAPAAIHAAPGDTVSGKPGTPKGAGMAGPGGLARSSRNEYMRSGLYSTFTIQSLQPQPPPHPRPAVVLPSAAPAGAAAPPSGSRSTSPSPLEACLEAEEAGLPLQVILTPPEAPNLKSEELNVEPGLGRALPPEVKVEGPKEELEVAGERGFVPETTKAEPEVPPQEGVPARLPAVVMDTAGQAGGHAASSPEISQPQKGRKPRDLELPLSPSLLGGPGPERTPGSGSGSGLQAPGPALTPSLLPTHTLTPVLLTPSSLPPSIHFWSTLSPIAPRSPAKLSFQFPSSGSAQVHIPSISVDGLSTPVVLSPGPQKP
# Summary of the method: as §1
# GABPA = biological target: T3, GABPA (Homo sapiens, UniProt Q06546 1-454); conditions: protein: recombinant; tags: N-terminal GST; dsDNA, one strand shown
# T3 sequence: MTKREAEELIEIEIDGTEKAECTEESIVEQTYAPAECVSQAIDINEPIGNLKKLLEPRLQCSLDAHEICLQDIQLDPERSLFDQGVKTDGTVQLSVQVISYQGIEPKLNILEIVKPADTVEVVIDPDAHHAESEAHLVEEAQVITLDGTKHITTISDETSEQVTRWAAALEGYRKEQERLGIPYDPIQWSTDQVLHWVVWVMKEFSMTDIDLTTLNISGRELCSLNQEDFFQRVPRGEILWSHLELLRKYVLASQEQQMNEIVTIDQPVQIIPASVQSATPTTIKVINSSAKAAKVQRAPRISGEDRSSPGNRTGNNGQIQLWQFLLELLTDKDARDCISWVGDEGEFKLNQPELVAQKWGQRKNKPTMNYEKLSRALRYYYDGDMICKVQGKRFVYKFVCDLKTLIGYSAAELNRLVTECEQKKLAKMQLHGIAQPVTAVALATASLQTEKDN
# Summary of the method: as §1
# ERG = biological target: T4, ERG (Homo sapiens, UniProt P11308 1-479); conditions: protein: recombinant; tags: N-terminal GST; dsDNA, one strand shown
# T4 sequence: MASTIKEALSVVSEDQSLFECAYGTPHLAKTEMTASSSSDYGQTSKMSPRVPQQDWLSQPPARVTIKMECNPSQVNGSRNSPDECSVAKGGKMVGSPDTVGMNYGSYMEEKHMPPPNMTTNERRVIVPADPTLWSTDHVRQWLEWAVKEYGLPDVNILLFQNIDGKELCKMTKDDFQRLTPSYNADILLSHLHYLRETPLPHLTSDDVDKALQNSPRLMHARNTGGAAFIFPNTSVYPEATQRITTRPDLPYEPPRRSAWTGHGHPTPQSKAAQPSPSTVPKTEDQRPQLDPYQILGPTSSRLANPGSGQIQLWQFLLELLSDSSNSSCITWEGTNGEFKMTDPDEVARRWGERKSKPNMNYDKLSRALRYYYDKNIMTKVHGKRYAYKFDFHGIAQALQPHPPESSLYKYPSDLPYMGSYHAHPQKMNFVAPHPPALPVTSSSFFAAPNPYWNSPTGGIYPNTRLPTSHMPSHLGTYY
# Summary of the method: as §1
# ELF1 = ELF1 (Homo sapiens, UniProt P32519 1-619); conditions: protein: recombinant; tags: N-terminal GST; dsDNA, one strand shown
# ELF1, sequence (P32519 whole entry): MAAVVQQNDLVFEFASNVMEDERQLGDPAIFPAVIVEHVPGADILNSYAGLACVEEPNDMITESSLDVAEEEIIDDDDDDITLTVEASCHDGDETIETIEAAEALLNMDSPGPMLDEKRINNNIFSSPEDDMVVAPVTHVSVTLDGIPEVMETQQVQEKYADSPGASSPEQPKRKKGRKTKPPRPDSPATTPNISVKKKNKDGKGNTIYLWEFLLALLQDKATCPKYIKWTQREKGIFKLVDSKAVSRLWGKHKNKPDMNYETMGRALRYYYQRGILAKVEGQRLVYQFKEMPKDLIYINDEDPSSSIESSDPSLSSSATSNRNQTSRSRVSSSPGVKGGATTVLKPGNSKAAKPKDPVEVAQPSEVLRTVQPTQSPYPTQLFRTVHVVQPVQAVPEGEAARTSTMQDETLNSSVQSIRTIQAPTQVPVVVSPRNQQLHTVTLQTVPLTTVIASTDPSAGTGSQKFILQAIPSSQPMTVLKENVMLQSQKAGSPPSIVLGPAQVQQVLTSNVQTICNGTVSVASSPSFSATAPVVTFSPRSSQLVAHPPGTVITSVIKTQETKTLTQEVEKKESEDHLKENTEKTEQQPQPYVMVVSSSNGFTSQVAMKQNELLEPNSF
# Summary of the method: as §1
# EHF = biological target: T5, EHF (Homo sapiens, UniProt Q9NZC4 1-300); conditions: protein: recombinant; tags: N-terminal GST; dsDNA, one strand shown
# T5 sequence: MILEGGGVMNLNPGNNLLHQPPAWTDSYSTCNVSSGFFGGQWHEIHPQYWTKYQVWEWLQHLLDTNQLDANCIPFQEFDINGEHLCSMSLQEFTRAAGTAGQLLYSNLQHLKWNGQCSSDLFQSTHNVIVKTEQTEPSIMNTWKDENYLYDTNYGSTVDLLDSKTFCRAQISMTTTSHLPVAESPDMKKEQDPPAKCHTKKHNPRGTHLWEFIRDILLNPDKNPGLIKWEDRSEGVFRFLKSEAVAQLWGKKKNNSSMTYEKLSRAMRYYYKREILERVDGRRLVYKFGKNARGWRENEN
# Summary of the method: as §1
# SPI1 = SPI1 (Homo sapiens, UniProt P17947 1-270); conditions: protein: recombinant; tags: N-terminal GST; dsDNA, one strand shown
# Summary of the method: as §1
# SPIB = SPIB (Homo sapiens, UniProt Q01892 1-262); conditions: protein: recombinant; tags: N-terminal GST; dsDNA, one strand shown
# SPIB, sequence (Q01892 whole entry): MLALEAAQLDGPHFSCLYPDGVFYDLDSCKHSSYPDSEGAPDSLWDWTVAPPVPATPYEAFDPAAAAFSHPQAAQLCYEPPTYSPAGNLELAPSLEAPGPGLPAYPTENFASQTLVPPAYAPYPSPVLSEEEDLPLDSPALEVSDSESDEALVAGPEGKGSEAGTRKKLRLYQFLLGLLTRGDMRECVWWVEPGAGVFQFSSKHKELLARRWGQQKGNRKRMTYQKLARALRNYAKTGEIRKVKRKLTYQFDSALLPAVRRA
# Summary of the method: as §1
# ELK3 = biological target: T6, ELK3 (Homo sapiens, UniProt P41970 1-407); conditions: protein: recombinant; tags: N-terminal GST; dsDNA, one strand shown
# T6 sequence: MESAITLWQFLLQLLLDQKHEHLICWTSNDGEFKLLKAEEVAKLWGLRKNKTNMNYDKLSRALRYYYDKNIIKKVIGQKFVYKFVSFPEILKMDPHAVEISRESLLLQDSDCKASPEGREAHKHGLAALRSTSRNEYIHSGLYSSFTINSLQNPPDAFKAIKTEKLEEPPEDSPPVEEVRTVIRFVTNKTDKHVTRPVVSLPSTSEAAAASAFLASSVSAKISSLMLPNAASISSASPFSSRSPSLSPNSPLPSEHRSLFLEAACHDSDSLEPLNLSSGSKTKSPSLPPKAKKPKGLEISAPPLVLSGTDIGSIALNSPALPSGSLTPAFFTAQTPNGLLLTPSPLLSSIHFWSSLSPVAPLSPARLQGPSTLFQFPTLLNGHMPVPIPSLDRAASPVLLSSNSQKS
# Summary of the method: as §1
# FEV = biological target: T7, FEV (Homo sapiens, UniProt Q99581 1-238); conditions: protein: recombinant; tags: N-terminal GST; dsDNA, one strand shown
# T7 sequence: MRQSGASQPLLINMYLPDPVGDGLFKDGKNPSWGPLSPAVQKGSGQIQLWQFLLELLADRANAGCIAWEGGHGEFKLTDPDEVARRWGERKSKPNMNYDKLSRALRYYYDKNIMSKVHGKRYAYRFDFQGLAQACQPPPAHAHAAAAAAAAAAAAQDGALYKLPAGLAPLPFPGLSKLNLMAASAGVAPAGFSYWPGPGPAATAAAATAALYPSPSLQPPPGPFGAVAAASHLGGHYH
# Summary of the method: as §1
# ETV5 = ETV5 (Homo sapiens, UniProt P41161 1-510); conditions: protein: recombinant; tags: N-terminal GST; dsDNA, one strand shown
# ETV5, sequence (P41161 whole entry): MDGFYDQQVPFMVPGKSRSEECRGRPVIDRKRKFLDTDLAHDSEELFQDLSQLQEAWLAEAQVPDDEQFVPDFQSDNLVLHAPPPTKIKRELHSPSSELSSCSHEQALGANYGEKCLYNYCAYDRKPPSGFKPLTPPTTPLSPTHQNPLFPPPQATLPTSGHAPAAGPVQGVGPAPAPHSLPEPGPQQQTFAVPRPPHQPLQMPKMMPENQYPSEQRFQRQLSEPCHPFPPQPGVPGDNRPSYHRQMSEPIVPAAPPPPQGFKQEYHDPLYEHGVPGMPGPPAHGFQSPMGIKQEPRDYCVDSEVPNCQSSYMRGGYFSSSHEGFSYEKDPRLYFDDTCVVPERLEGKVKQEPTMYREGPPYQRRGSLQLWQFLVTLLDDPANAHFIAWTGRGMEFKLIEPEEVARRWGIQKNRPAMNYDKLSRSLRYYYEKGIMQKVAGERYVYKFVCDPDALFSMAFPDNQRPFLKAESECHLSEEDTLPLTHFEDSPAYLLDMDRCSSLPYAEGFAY
# Summary of the method: as §1
# HSF1 = HSF1 (Homo sapiens, UniProt Q00613 1-529); conditions: protein: recombinant; tags: N-terminal GST; chain copies: 3; dsDNA, one strand shown
# HSF1, sequence (Q00613 whole entry): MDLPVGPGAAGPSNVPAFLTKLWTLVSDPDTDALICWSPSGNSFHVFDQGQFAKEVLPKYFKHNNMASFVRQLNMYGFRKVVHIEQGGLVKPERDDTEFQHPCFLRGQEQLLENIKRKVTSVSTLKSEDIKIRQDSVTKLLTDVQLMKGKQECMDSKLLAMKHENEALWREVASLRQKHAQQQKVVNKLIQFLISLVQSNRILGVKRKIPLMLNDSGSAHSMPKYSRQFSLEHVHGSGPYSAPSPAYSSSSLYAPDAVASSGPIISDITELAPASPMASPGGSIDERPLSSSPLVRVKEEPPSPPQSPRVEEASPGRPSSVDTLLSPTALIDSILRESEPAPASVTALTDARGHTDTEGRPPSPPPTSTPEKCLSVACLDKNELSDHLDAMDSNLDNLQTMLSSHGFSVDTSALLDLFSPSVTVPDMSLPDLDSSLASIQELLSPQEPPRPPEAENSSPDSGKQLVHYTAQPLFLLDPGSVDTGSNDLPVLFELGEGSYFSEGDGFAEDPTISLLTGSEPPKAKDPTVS
# Summary of the method: as §1
# SPIC = biological target: T8, SPIC (Homo sapiens, UniProt Q8N5J4 1-248); conditions: protein: recombinant; tags: N-terminal GST; dsDNA, one strand shown
# T8 sequence: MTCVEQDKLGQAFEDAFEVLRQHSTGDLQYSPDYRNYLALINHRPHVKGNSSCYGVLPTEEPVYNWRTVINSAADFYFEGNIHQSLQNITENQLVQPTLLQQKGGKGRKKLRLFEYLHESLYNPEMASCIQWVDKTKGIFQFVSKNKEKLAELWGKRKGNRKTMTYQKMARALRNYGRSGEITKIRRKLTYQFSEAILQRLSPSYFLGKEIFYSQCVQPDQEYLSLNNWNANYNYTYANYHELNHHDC
# Summary of the method: as §1
# ELF4 = ELF4 (Homo sapiens, UniProt Q99607 1-663); conditions: protein: recombinant; tags: N-terminal GST; dsDNA, one strand shown
# ELF4, sequence (Q99607 whole entry): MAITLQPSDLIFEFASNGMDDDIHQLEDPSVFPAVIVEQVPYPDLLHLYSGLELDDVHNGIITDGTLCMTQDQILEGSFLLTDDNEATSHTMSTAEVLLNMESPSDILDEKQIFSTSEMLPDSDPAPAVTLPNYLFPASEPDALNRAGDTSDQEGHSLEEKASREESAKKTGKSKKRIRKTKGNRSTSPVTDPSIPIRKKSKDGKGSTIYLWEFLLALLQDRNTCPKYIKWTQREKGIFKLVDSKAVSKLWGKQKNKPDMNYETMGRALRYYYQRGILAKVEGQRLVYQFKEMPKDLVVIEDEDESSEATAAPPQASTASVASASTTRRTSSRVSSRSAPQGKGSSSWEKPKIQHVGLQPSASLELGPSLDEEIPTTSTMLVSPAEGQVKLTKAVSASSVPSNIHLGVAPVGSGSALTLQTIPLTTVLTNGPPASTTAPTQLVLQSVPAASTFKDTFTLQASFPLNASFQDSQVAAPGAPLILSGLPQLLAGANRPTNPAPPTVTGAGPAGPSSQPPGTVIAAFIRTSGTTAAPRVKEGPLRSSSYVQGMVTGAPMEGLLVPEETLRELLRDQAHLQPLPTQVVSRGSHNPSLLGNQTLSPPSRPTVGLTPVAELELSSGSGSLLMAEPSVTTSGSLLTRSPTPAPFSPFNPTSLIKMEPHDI
# Summary of the method: as §1
# ELK4 = biological target: T9, ELK4 (Homo sapiens, UniProt P28324-2 1-405); conditions: protein: recombinant; tags: N-terminal GST; dsDNA, one strand shown
# T9 sequence: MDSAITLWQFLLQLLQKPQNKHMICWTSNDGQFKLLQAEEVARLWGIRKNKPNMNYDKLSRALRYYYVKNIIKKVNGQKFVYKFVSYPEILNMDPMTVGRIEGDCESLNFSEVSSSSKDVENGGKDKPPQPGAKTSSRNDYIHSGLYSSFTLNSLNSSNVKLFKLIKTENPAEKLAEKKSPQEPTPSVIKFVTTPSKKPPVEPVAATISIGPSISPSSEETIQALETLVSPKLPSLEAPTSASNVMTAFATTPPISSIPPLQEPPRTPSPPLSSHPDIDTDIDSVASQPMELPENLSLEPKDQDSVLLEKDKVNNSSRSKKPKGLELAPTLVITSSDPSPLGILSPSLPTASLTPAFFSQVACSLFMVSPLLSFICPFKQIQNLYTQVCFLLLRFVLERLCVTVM
# Summary of the method: as §1
# ETV2 = biological target: T10, ETV2 (Homo sapiens, UniProt O00321 1-342); conditions: protein: recombinant; tags: N-terminal GST; dsDNA, one strand shown
# T10 sequence: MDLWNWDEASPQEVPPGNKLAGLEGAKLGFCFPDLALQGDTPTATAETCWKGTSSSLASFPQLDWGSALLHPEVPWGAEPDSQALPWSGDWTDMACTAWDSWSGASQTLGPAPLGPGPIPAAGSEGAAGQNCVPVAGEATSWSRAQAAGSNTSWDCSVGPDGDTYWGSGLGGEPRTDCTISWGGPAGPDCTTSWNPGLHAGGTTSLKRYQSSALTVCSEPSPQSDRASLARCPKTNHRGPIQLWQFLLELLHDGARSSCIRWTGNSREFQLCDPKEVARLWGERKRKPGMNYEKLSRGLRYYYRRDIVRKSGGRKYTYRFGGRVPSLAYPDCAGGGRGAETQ
# Summary of the method: as §1
# ELF3 = biological target: T11, ELF3 (Homo sapiens, UniProt P78545 1-371); conditions: protein: recombinant; tags: N-terminal GST; dsDNA, one strand shown
# T11 sequence: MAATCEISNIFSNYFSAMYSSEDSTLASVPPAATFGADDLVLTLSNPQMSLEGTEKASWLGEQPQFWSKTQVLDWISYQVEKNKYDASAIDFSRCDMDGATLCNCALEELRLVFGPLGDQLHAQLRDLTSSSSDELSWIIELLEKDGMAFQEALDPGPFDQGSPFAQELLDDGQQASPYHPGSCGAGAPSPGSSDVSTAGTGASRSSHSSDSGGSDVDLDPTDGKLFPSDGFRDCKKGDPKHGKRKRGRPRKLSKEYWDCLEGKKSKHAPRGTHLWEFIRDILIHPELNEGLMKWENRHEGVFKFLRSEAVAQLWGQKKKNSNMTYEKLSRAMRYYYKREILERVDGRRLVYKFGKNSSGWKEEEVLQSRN
# Summary of the method: as §1
# CRX = CRX (Homo sapiens, UniProt O43186 1-299); conditions: protein: recombinant; tags: N-terminal GST; dsDNA, one strand shown
# CRX, sequence (O43186 whole entry): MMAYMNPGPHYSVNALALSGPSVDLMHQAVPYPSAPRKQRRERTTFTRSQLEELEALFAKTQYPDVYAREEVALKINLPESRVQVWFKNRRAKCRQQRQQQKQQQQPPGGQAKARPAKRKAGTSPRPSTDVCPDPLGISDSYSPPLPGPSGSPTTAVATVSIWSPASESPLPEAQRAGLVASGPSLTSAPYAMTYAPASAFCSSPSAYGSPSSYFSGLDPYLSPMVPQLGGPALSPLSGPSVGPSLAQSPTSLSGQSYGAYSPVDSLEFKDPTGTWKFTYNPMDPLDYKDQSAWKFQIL
# Summary of the method: as §1
# ETV1 = ETV1 (Homo sapiens, UniProt P50549 1-477); conditions: protein: recombinant; tags: N-terminal GST; dsDNA, one strand shown
# ETV1, sequence (P50549 whole entry): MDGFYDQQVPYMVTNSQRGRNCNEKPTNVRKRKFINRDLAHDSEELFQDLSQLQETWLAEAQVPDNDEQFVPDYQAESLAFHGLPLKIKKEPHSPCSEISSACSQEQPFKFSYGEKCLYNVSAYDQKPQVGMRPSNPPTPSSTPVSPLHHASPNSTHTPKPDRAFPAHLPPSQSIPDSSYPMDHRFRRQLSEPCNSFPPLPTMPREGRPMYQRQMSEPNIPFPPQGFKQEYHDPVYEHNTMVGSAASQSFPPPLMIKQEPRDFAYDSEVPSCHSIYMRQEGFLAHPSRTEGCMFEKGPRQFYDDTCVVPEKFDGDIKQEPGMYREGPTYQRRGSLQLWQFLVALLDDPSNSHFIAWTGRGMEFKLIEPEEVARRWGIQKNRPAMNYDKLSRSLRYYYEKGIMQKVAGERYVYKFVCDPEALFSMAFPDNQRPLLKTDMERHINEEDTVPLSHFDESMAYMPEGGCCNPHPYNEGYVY
# Summary of the method: as §1
sequence,measurement,setting,value
AATACT,binding signal,FLI1,"1.16 fold enrichment (6-mer frequency, TF over GST control)"
same,binding signal,ELK1,"1.19 fold enrichment (6-mer frequency, TF over GST control)"
same,binding signal,GABPA,"1.23 fold enrichment (6-mer frequency, TF over GST control)"
same,binding signal,ERG,"1.22 fold enrichment (6-mer frequency, TF over GST control)"
same,binding signal,ELF1,"1.29 fold enrichment (6-mer frequency, TF over GST control)"
same,binding signal,EHF,"1.24 fold enrichment (6-mer frequency, TF over GST control)"
same,binding signal,SPI1,"1.21 fold enrichment (6-mer frequency, TF over GST control)"
same,binding signal,SPIB,"1.14 fold enrichment (6-mer frequency, TF over GST control)"
same,binding signal,ELK3,"1.23 fold enrichment (6-mer frequency, TF over GST control)"
same,binding signal,FEV,"1.21 fold enrichment (6-mer frequency, TF over GST control)"
same,binding signal,ETV5,"1.27 fold enrichment (6-mer frequency, TF over GST control)"
same,binding signal,HSF1,"1.34 fold enrichment (6-mer frequency, TF over GST control)"
same,binding signal,SPIC,"1.25 fold enrichment (6-mer frequency, TF over GST control)"
same,binding signal,ELF4,"1.16 fold enrichment (6-mer frequency, TF over GST control)"
same,binding signal,ELK4,"1.24 fold enrichment (6-mer frequency, TF over GST control)"
same,binding signal,ETV2,"1.36 fold enrichment (6-mer frequency, TF over GST control)"
same,binding signal,ELF3,"1.26 fold enrichment (6-mer frequency, TF over GST control)"
same,binding signal,CRX,"1.47 fold enrichment (6-mer frequency, TF over GST control)"
same,binding signal,ETV1,"1.26 fold enrichment (6-mer frequency, TF over GST control)"
